# Screening results deposited in PubChem by The Scripps Research Institute Molecular Screening Center.
# The full list was thinned out, with hits kept by preference.
# TTR transcr act: TTR transcription activators in neuroblastoma reporter cells, primary screen, cell-based, luminescence, SH-SY5Y, TTR promoter Gaussia luciferase; 100% = recombinant luciferase protein wells; activation, % at 16.7 µM; 92,000 compounds, 1.3% hits; AID 1117267, 2014;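 active = activation above the mean of all tested compounds plus 3 SD, cut at about 9.5% in these data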;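 note: cells exposed to compounds for one day before reading; 0% = median of all test compound wells on the plate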
# HuH7 TTR inh: TTR promoter reporter inhibitors in hepatoma cells, counter-screen for TTR transcription activator project, cell-based, luminescence, HuH7 hepatoma. HuH7 TTR promoter-Gaussia luciferase reporter. inhibition, % at 16.7 µM. AID 1117279, 2014. 1,100 compounds, 4% hits. shares compounds with TTR transcr act;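 active = average inhibition above the solvent-only control wells' mean plus 3 SD, cut at about 15% in these data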;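 note: 0% = cells with DMSO only and 100% = cells with inhibitor control FD; inhibitors lower well luminescence so higher value means more inhibition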
# TTR act confirm: TTR transcription activators, retest, confirmation, cell-based, luminescence, SH-SY5Y, triplicate; shares compounds with TTR transcr act; SHSY5Y TTR promoter Gaussia luciferase; 100% = purified Lucia enzyme wells, no cells; activation, % at 16.7 µM; 1,100 tested, under 10 active; AID 1117280, 2014;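 active = mean activation above a set limit taken from the earlier primary screen, cut at about 11% in these data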;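 note: 0% = DMSO-treated cells and 100% = recombinant Lucia luciferase without cells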
# An asterisk follows results filed as active.
SMILES,TTR transcr act,others
Cc1ccc(NC(=S)N(C)N)cc1Cl,1,
C=CCc1c(N(CC)CC)nc(C)[nH]c1=O,0,
CC(=O)c1cccc(N2C(=NC(=O)CCc3ccccc3)SC3CS(=O)(=O)CC32)c1 (stereo unspecified),0,
O=C(CCCc1ccccc1)N1CCN(C2CCCCC2)CC1,1,
CC(C)NCc1nnc(-c2ccc(Cl)cc2)o1,2,
COc1cccc(NC(=O)C2(C)CCN2CC2CCCCC2)c1 (stereo unspecified),-1,
CCCC(C)(C)C(=O)N1CCC1(C)C(=O)Nc1ccc(OC)c(OC)c1 (stereo unspecified),-3,
Cc1nn2c3ccccc3n(CCN3CCCCC3)c2nc1=O,11*,HuH7 TTR inh=-9;TTR act confirm=-1
O=S1(=O)N=C(N2CCCC2)c2ccccc21,0,
COc1ccc(/C=N/NC(=O)COc2cccc3cccnc23)cc1OC,-1,
CCOC(=O)[C@H]1[C@H]2COc3ccc(Br)cc3[C@@H]2N2C(=O)N(c3ccc(F)cc3)C(=O)[C@@]12C,-2,
CCOc1ccc(CCNC(=O)CCc2nc(-c3ccc(OC)cc3)no2)cc1OCC,-1,
O=C(Nc1ccc(Cl)cc1C(=O)Nc1ccc(Br)cn1)c1ccco1,-1,
CC(NC(=O)CCNC(=O)c1ccccc1Cl)C1CC2CCC1C2 (stereo unspecified),0,
O=C(c1nc2nc(-c3ccccc3)cc(C(F)(F)F)n2n1)N1CCCCC1,11*,HuH7 TTR inh=-3;TTR act confirm=0
COc1ccc(-n2nnnc2SC(C)C(N)=O)cc1 (stereo unspecified),2,
C[C@H]1CN([C@@H](C)CO)S(=O)(=O)c2ccc(Br)cc2O[C@H]1CN(C)C(=O)CN(C)C,-1,
CC1CCCN(CC(=O)N2c3ccccc3Sc3ccccc32)C1 (stereo unspecified),15*,HuH7 TTR inh=0;TTR act confirm=0
CCOCCCNC(=O)CN1C(=O)COc2ccc(S(=O)(=O)N3CCCC3)cc21,11*,HuH7 TTR inh=-12;TTR act confirm=0
COc1ccc(-n2nnnc2SCC(=O)NC2CCS(=O)(=O)C2)cc1 (stereo unspecified),3,
O=S1(=O)CC(N2CCC(c3ccccc3)CC2)CN1Cc1ccc(F)cc1 (stereo unspecified),1,
Cc1cc(NC(=O)c2cccc(F)c2)no1,8,
CC(Oc1ccc(C(C)(C)C)cc1)C(=O)NCC(c1ccco1)N1CCCC1 (stereo unspecified),-2,
CCOC(=O)[C@@H]1[C@H]2COc3ccc(Br)cc3[C@@H]2N2C(=O)N(c3ccc(Cl)cc3)C(=O)[C@@]12C,0,
CC(NC(=O)C1CCC1)c1ccc(Br)cc1 (stereo unspecified),22*,HuH7 TTR inh=-11;TTR act confirm=0
SMILES,TTR transcr act,others
COc1cc(C(=O)N2C[C@H]3CC[C@H]2C3)ccc1OC1CCN(C(C)=O)CC1,0,
CCOC(=O)[C@@H]1[C@H]2COc3ccc(Br)cc3[C@@H]2N2C(=O)N(c3ccc(F)cc3)C(=O)[C@@]12C,16*,HuH7 TTR inh=-34;TTR act confirm=0
CCN1CCN(S(=O)(=O)c2ccc3c(c2)NC(=O)CS3)CC1,2,
CCOC(=O)NNC1CC(=O)N(c2ccccc2)C1=O (stereo unspecified),2,
C[C@H](CO)N1C[C@H](C)[C@H](CN(C)C(=O)c2ccncc2)OCc2cnnn2CCCC1=O,18*,HuH7 TTR inh=-8;TTR act confirm=0
COc1n[nH]c(C(=O)Nc2cc(F)ccc2C)c1[N+](=O)[O-],10*,HuH7 TTR inh=-15;TTR act confirm=-1
CC(C)Nc1nc(SC(C)C(=O)Nc2ccccc2)nc(N(C)C)n1 (stereo unspecified),2,
Cc1ccc(NC(=O)O/N=C/c2ccc(F)cc2)cc1,-1,
CCCCOc1ccc(CSc2n[nH]c(C)n2)cc1,-1,
CCOC(=O)C1=C(C)N(C)C(=S)NC1c1ccc(Cl)cc1 (stereo unspecified),-1,
CCCNC(=O)N(C)C[C@@H]1Oc2cc(Br)ccc2S(=O)(=O)N([C@@H](C)CO)C[C@H]1C,3,
CC(=O)Nc1cccc(-c2ccnc3c2CC(C(=O)Nc2cccnc2)O3)c1 (stereo unspecified),5,
CCn1c2ccccc2c2cc(CN3CCN(S(=O)(=O)CC)CC3)ccc21,19*,HuH7 TTR inh=-9;TTR act confirm=1
CC(=O)Nc1ccc(NC(=O)Cn2ccc([N+](=O)[O-])n2)cc1,1,
COc1ccc(CC(=O)NCc2ccccc2)cc1OC,0,
Cc1nc2ccccc2n1-c1ccccc1,0,
CCOC(=O)C(CCCCCCP(=O)(c1ccccc1)c1ccccc1)NC(C)=O (stereo unspecified),-1,
O=C(Cn1ncn2nc(-c3ccccc3)cc2c1=O)NCc1ccccn1,4,
Cc1cnc(C(=O)OCC(=O)N(CC(C)C)C2CCS(=O)(=O)C2)cn1 (stereo unspecified),0,
CNC(=S)N(Cc1ccco1)Cc1cc2cc3c(cc2[nH]c1=O)OCCO3,-2,
CCc1ccccc1NC(=O)NNC(=O)CCc1ccc(OC)cc1,13*,HuH7 TTR inh=-25;TTR act confirm=2
CN1CCN(C(=O)OCCOCCOC(=O)N2CCN(C)CC2)CC1,1,
C/C(=N/NS(=O)(=O)c1ccc(Cl)cc1)c1cccc(NC(=O)c2ccncc2)c1,5,
CCOC(=O)c1cc2cc(F)ccc2nc1C,23*,HuH7 TTR inh=-4;TTR act confirm=-1
O=C1[C@H](Cc2ccccc2)NCCCC[C@@H](c2ccco2)N1Cc1ccccc1,-4,
SMILES,TTR transcr act,others
CN(C)c1ccc(NC(=O)Cn2ncn3c(cc4ccccc43)c2=O)cc1,-1,
Cc1ccccc1OCC(=O)NNC(=S)NC(=O)c1ccco1,1,
CCOC(=O)c1cc(-c2ccccc2)n(CC(=O)O)c1C,11*,HuH7 TTR inh=-15;TTR act confirm=0
CN(C)C(=O)c1ccc(OCC(F)(F)F)nc1,13*,HuH7 TTR inh=-9;TTR act confirm=-1
CC(C(=O)Nc1ccccc1-c1ccccc1)N1CCN(S(=O)(=O)c2ccccc2)CC1 (stereo unspecified),-3,
Cc1cc(C)c(C)c(S(=O)(=O)N2CCC(C(=O)N3CCCCCCC3)CC2)c1C,-1,
COc1ccc([C@H]2N[C@]3(CCCN(Cc4cccn4C)C3=O)[C@H]3C(=O)N(C)C(=O)[C@@H]23)cc1,0,
CC1CCN(c2c(NCC3CCC(C(=O)NCc4ccccc4)CC3)c(=O)c2=O)CC1 (stereo unspecified),-1,
COC(=O)C1NC(=O)N2C(C(=O)OC)C(C)(C)S[C@H]12 (stereo partly specified),0,
O=C(CCCc1ccccc1)NC1CCSC1=O (stereo unspecified),1,
COc1cccc(NC(=O)COC(=O)c2c(F)cccc2Cl)c1,-1,
CCC[C@H]1[C@@H](N)CC[C@@]23CCCN2C(=O)CCC[C@@H]13,2,
CCCCN(C)C(=O)c1c[nH]c2ccc(S(=O)(=O)N3CCOCC3)cc2c1=O,11*,HuH7 TTR inh=-7;TTR act confirm=1
COCCNC(=S)N(CCO)Cc1cc2cc3c(cc2[nH]c1=O)OCCO3,-1,
Cc1cc(C)nc(NS(=O)(=O)c2ccc(NC(=O)C3CC(=O)N(c4ccccc4)C3)cc2)n1 (stereo unspecified),-1,
COc1ccc(CN2C(=O)c3cccnc3C2=O)cc1S(=O)(=O)NCc1ccc(C)cc1,-2,
CC(C)n1c(=O)c2ccccc2n1Cc1cn(CCc2c[nH]c3ccccc23)nn1,2,
COc1cccc(-n2nnc3c(=O)n(CC(=O)N4CCCCC4)cnc32)c1,-3,
COC(=O)CN1C(=O)N(c2ccccc2)C(N(O)C(=O)Nc2ccccc2)C1(C)C (stereo unspecified),2,
COC(=O)C1=C(C)NC(=O)/C1=C\c1cc(C)n(-c2ccccc2F)c1C,1,
O=C(COC(=O)c1ccc(F)c(S(=O)(=O)N2CCOCC2)c1)NCc1ccccc1,-1,
Cc1cc(C)cc(C(=O)N2CCC(CCC(=O)NC3CC3)CC2)c1,0,
COC(=O)c1cccc(COC(=O)c2cccnc2SC)c1,12*,HuH7 TTR inh=-3;TTR act confirm=0
